{"source": "PubChem BioAssay (EPA / NIEHS)", "key": {"[1]": {"test": "STM_H9_OrnCyssISnorm_ratio: Stemina devTOX quickPredict H9 human embryonic stem cell (hESC)-based Assay for Ornithine (ORN):Cystine (CYSS) Ratio (AID 2283714)", "procedure,_shortened": "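Undifferentiated H9 hESCs were exposed to compound for 72h with media and chemical replaced every 24h. Final 24-h conditioned media were deproteinized and analysed by UPLC-HRMS. ORN and CYSS peak areas were normalized to C13 internal standards and the ratio taken versus 0.1% DMSO.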"}, "[2]": {"test": "TAMU_PeakParms_SingleDonor1434_Chronotropy: Texas A&M University (TAMU) 1.5-hr Human Induced Pluripotent Stem Cell (iPSC)-derived Cardiomyocytes Calcium (Ca+2) Flux Assay for Cardiotoxicity: Chronotropy (changes in peak frequency) (AID 2284217; active = hit-call score of the fitted dose curve at least 0.9, where 1 is the maximum; inactive = score below 0.9)", "conditions": "actives raise or lower the signal", "procedure,_shortened": "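Beat rate, as mean Ca2+-flux peak frequency, was read from donor 1434 iPSC cardiomyocytes 90 min after exposure to 0.2–100 uM test chemical (0.5% DMSO). Wells that stopped beating were excluded; EC05 from bidirectional DMSO-referenced fitting.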"}, "[3]": {"test": "TAMU_PeakParms_SingleDonor1434_QT: Texas A&M University (TAMU) 1.5-hr Human Induced Pluripotent Stem Cell (iPSC)-derived Cardiomyocytes Calcium (Ca+2) Flux Assay for Cardiotoxicity: QT (decay-rise ratio) (AID 2284235)", "procedure,_shortened": "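iPSC-derived cardiomyocytes (single donor 1434) dosed at 0.2, 1, 10, 100 uM final in 0.5% DMSO, 90 min at 37C. Ca2+ flux fluorescence decay/rise ratio; EC05 (5% increase versus DMSO) as POD, excluding beat-arrest and severe-notch data.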"}, "[4]": {"test": "TAMU_PeakParms_SingleDonor1434_Asystole: Texas A&M University (TAMU) 1.5-hr Human Induced Pluripotent Stem Cell (iPSC)-derived Cardiomyocytes Calcium (Ca+2) Flux Assay for Cardiotoxicity: Asystole (quiescence of beating) (AID 2284328)", "procedure,_shortened": "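Human iPSC-derived cardiomyocytes (donor 1434) were exposed to 0.2, 1, 10 and 100 uM compound in 0.5% DMSO for 90 min at 37C. Ca2+-dye fluorescence gave average peak frequency; POD is EC95, a 95% beat-rate drop versus DMSO.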"}, "[5]": {"test": "UKN5_HCS_SBAD2_cell_viability: Viability Assessment in the University of Konstanz (UKN) Leist Lab Neurite Outgrowth Assay in human iPSC-derived immature Dorsal Root Ganglia Neurons (UKN5) (AID 2284056; active = hit-call score of the fitted dose curve at least 0.9, where 1 is the maximum; inactive = score below 0.9)", "procedure,_shortened": "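iPSC-derived immature peripheral neurons (SBAD2) seeded on Matrigel with CHIR99021, SU5402 and DAPT, dosed 1 h later for 24 h. Viability from Hoechst H-33342 and calcein-AM live staining, high-content imaging; bidirectional fit versus DMSO.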"}, "[6]": {"test": "UKN5_HCS_SBAD2_neurite_outgrowth: University of Konstanz (UKN) Leist Lab Neurite Outgrowth Assay in human iPSC-derived immature Dorsal Root Ganglia Neurons (UKN5) (AID 2284070; active = hit-call score of the fitted dose curve at least 0.9, where 1 is the maximum; inactive = score below 0.9)", "conditions": "actives raise or lower the signal", "procedure,_shortened": "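Read-out: calcein-AM-stained neurite area by high-content imaging, Hoechst H-33342 for viability, after 24 h exposure of iPSC-derived immature dorsal root ganglia neurons. Activity fitted in both directions relative to DMSO baseline.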"}, "[7]": {"test": "UKN2_HCS_IMR90_neural_migration: University of Konstanz (UKN) Leist Lab Neural Crest Cell Migration Assay in human induced IMR90 Pluripotent Stem Cells (UKN2) (AID 2284204; active = hit-call score of the fitted dose curve at least 0.9, where 1 is the maximum; inactive = score below 0.9)", "conditions": "actives raise or lower the signal", "procedure,_shortened": "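iPSC-derived IMR90 neural crest cells on PLO/laminin/fibronectin were seeded around silicone stoppers; after stopper removal, migration in N2-S medium with EGF and FGF ran 24 h before 24 h chemical exposure. Calcein-AM/Hoechst high-content imaging; bidirectional fit versus DMSO.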"}, "[8]": {"test": "UKN4_HCS_LUHMES_neurite_outgrowth: University of Konstanz (UKN) Leist Lab Neurite Outgrowth Assay in human LUHMES cells (UKN4) (AID 2284206; active = hit-call score of the fitted dose curve at least 0.9, where 1 is the maximum; inactive = score below 0.9)", "conditions": "actives raise or lower the signal", "procedure,_shortened": "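Day 0 switch to differentiation medium; day 2 replate (30000 cells/well) without cAMP and GDNF; compounds added 30 min–2 h later. At 23.5 h, 30 min calcein-AM/H-33342 live stain, then imaging.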"}, "[9]": {"test": "CCTE_Mundy_HCI_hN2_NOG_NeuriteCount: CCTE's Neurite Outgrowth Assay in human hN2 cells for Neurite Count, Mundy Lab (AID 2284219)", "procedure,_shortened": "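In this morphology assay, hNP1-derived neurons received test chemical 2 h post-plating and were fixed two days later in warm paraformaldehyde/sucrose containing Hoechst 33342. Neurites, labelled by rabbit anti-βIII-tubulin (1:800) and Alexa Fluor-488 (1:500), were counted automatically.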"}, "[10]": {"test": "CCTE_Mundy_HCI_hN2_NOG_NeuriteLength: CCTE's Neurite Outgrowth Assay in human hN2 cells for Neurite Length, Mundy Lab (AID 2284220)", "procedure,_shortened": "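Using βIII-tubulin immunofluorescence and Hoechst nuclear counterstain, this component quantifies neurite length in hNP1-derived neurons.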"}, "[11]": {"test": "CCTE_Mundy_HCI_hN2_NOG_NeuronCount: CCTE's Neurite Outgrowth Assay in human hN2 cells for Neuron Count, Mundy Lab (AID 2284221)", "procedure,_shortened": "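Read-out is the number of betaIII-tubulin-positive neurons imaged by automated high-content analysis, with DMSO as negative control.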"}, "[12]": {"test": "CCTE_Mundy_HCI_hNP1_Pro_ResponderAvgInten: CCTE's Proliferation Assay in human neuroprogenitor cells, Mundy Lab (AID 2284224)", "procedure,_shortened": "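Human neuroprogenitors (hNP1, WA09 lineage) receive test chemical after 40 to 44 hours of attachment. A four-hour BrdU pulse begins twenty hours later, followed by fixation and high content imaging; signal is referenced to DMSO controls.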"}, "[13]": {"test": "UKN4_HCS_LUHMES_cell_viability: Viability Assessment in the University of Konstanz (UKN) Leist Lab Neurite Outgrowth Assay in human LUHMES cells (UKN4) (AID 2284232; active = hit-call score of the fitted dose curve at least 0.9, where 1 is the maximum; inactive = score below 0.9)", "procedure,_shortened": "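Fluorescence intensity from high-content imaging of Hoechst H-33342/calcein-AM-stained cells served as the viability read-out. Human LUHMES precursors were differentiated 2 days, replated and treated 24 h; curves were fitted bidirectionally against DMSO.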"}, "[14]": {"test": "UKN2_HCS_IMR90_cell_viability: Viability Assessment in the University of Konstanz (UKN) Leist Lab Neural Crest Cell Migration Assay in human induced IMR90 Pluripotent Stem Cells (UKN2) (AID 2284233; active = hit-call score of the fitted dose curve at least 0.9, where 1 is the maximum; inactive = score below 0.9)", "procedure,_shortened": "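iPSC-derived (IMR90) neural crest cells seeded around silicone stoppers on PLO/laminin/fibronectin; after 24 h migration in N2-S with EGF/FGF, chemical added for 24 h. Calcein-AM/Hoechst stained 30 min, high-content imaged; bidirectional fit versus DMSO.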"}, "[15]": {"test": "CCTE_Mundy_HCI_Cortical_NOG_NeuronCount: CCTE's Neurite Outgrowth Assay in rat cortical cells for Neuron Count, Mundy Lab (AID 2284236);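 note: cells exposed to compound for about 48 hours before fixation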", "procedure,_shortened": "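Read-out: neuron number by high-content imaging of betaIII-tubulin (Alexa Fluor-488) and Hoechst-labelled rat primary cortical cells.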"}, "[16]": {"test": "CCTE_Mundy_HCI_Cortical_Synap_Neur_Matur_NeuronCount: CCTE's Synaptogenesis and Neurite Maturation Assay in rat cortical cells for Neuron Count, Mundy Lab (AID 2284242)", "procedure,_shortened": "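Neuron number was scored by automated high-content imaging of Hoechst- and MAP2-labelled rat primary cortical cells. Glial growth was arrested with AraC at DIV 5, compounds were applied from DIV 7, and cultures ended at DIV 12.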"}}, "note": "Inconclusive results are not listed. Calls of active or inactive are those of the source. Rule for the calls, unless noted: active = hit-call score of the fitted dose curve at least 0.9, where 1 is the maximum; inconclusive = response in the unintended direction; inactive = score below 0.9.", "data": [{"smiles": "Cc1c(C(N)=O)cc([N+](=O)[O-])cc1[N+](=O)[O-]", "values": [{"measurement": "outcome", "setting": "[1]", "value": "inactive"}]}, {"smiles": "Nc1nc(N)c2nc(-c3ccccc3)c(N)nc2n1", "values": [{"measurement": "outcome", "setting": "[2]", "value": "inactive"}, {"measurement": "outcome", "setting": "[3]", "value": "inactive"}, {"measurement": "outcome", "setting": "[4]", "value": "inactive"}]}, {"smiles": "CNCCC(Oc1ccc(C(F)(F)F)cc1)c1ccccc1", "note": "(stereo unspecified)", "values": [{"measurement": "AC50", "setting": "[5]", "value": "18.8 µM (active)"}, {"measurement": "AC50", "setting": "[6]", "value": "12.7 µM (active)"}, {"measurement": "AC50", "setting": "[7]", "value": "15 µM (active)"}, {"measurement": "AC50", "setting": "[8]", "value": "7.3 µM (active)"}, {"measurement": "AC50", "setting": "[9]", "value": "12.3 µM (active)"}, {"measurement": "AC50", "setting": "[10]", "value": "12.9 µM (active)"}, {"measurement": "AC50", "setting": "[11]", "value": "11 µM (active)"}, {"measurement": "outcome", "setting": "[12]", "value": "inactive"}, {"measurement": "AC50", "setting": "[13]", "value": "18.6 µM (active)"}, {"measurement": "AC50", "setting": "[14]", "value": "24.8 µM (active)"}, {"measurement": "AC50", "setting": "[15]", "value": "16 µM (active)"}, {"measurement": "AC50", "setting": "[16]", "value": "5.97 µM (active)"}]}]}
